# According to PubChem BioAssay AID504773 (Broad Institute, 2011):
# Measured potencies and affinities stand elsewhere. A number with no mark means an inactive call.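 Rule for the calls: active = polarization signal falls with dose and the fitted half-maximal concentration is at or below ten times the sample's top valid dose; inconclusive = flat curve at 30 to 70% inhibition, or poor fit; inactive = signal rises, flat within 30%, or potency beyond limit.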
# Molecular target: Golgi-associated PDZ and coiled-coil motif-containing protein (Homo sapiens) (UniProt Q9HD26)
# Test: potency against CAL PDZ-peptide interaction – biochemical, fluorescence polarization, Cerulean-tagged CAL PDZ, cherry-picks, dose response (AID 504773);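 note: 0% = DMSO neutral wells and -100% = excess unlabeled competitor peptide wells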
# Settings: CAL PDZ-peptide binding, 1 h; series mostly up to 50 µM; activity change, negative = inhibition: at the top concentration
row,SMILES,"activity change, negative = inhibition [%]"
1,COc1ccccc1C(=O)Nc1ccc2c(c1)CN(C(=O)CSC)CC2,5.71
2,CN1CCN(c2ccccc2NC(=O)c2ccc(N3CCCC3)c([N+](=O)[O-])c2)CC1,10.2
3,COc1ccc(/C=C/C(=O)Nc2ccc3nc4n(c(=O)c3c2)CCCC4)cc1OC,-58.9
4,CC(=O)Nc1cc(NC(C)=O)cc(C(=O)OCC(=O)Nc2ccc(S(=O)(=O)NC3=NCCCCC3)cc2)c1,19
5,CN(C)c1ccc(C(=O)OCC(=O)NC2CCCCCC2)cc1,9.33
6,CCCCNC(=S)NNc1c(Cl)cc(Cl)cc1Cl,-19.6
7,O=C(NCc1cccnc1)/C(=C/c1ccc(-c2cccc(C(F)(F)F)c2)o1)NC(=O)c1ccccc1,8.73
8,Cc1ccc(C)c(N(CC(=O)NC(C)(C)C)C(=O)CCC(=O)Nc2nccs2)c1,3.45
9,COc1cc(Cl)c(CN2CCCC(CO)(Cc3cccc(Cl)c3)C2)cc1OC (configuration not stated),-10.6
10,COc1cccc(NC(=O)N2CCCCCC2)c1,21.9
11,COc1ccc(OC)c(S(=O)(=O)NCCCn2ccnc2)c1,-6.91
12,CCOC(=O)C1(CCOc2ccccc2)CCN(CC(O)CO)CC1 (configuration not stated),-21.3
13,O=C1c2ccccc2C(O)N1c1ccccc1 (configuration not stated),8.17
14,Cc1cc(=O)n2c3ccccc3n(CC(O)CN3CCN(CCO)CC3)c2c1C#N (configuration not stated),-14.9
15,O=S(=O)(c1cccc2ccccc12)N1CCCCC1,-41.9
16,CCc1nc(SCC(=O)c2ccccc2)c2c(=O)n(C)c(=O)n(C)c2n1,13.2
17,COc1ccc(-c2nc3ccccc3o2)cc1OC,-10.8
18,CC(CN1CCCC1)OC(=O)C(c1ccccc1)c1ccccc1 (configuration not stated),-30.8
19,CCCCN1CC(O)=C(c2nc(-c3ccc(Cl)cc3)cs2)C1=N,6.58

row,SMILES,"activity change, negative = inhibition [%]"
1,COc1ccccc1NC(=O)N(c1c(N)n(Cc2ccccc2)c(=O)[nH]c1=O)C1CCCC1,26.7
2,Cc1nn(C)cc1CN(C)C(=O)c1nn2c(c1Br)NC(c1cccs1)CC2C(F)(F)F (configuration not stated),23.8
3,O=C(CCN1C(=O)c2ccccc2C1=O)CN1CCOCC1,-18.3
4,Cc1ccc(NC(=O)N2CCCC2C(=O)NCC2CCCO2)cc1 (configuration not stated),7.35
5,Cc1cccc(N(Cc2cc(=O)[nH]c3ccccc23)C(=O)C(C)C)c1,31.4
6,CCCNC(=O)C(=O)NCC1CCCN1CC (configuration not stated),-64.5
7,CC(C)OC(=O)C1CC(C)(O)C(=O)C(C(=O)OC(C)C)C1c1ccc([N+](=O)[O-])cc1 (configuration not stated),-42
8,CCOC(=O)/C=C/C(=O)OCC(=O)Nc1ccc([N+](=O)[O-])cc1,29.7
9,C=CCOc1ccc2ccccc2c1CNn1cn[nH]c1=S,33
10,CC(C)CNC(=O)COC(=O)CCC(=O)c1ccc(Cl)cc1,-42.5
11,CCCCNC(=O)c1ccc(-n2c(=S)[nH]c3ccccc3c2=O)cc1,-57.6
12,NC(=O)c1cc2ccccc2o/c1=N\NC(=O)c1ccncc1,-26.7
13,CCOC(=O)N1CCN(Cc2nc3c(c(=O)n(C)c(=O)n3C)n2Cc2cccc(C)c2)CC1,15.9
14,C=CCN1C(=O)/C(=C/c2ccsc2)SC1=S,-19.4
15,O=C(NC12CC3CC(CC(C3)C1)C2)c1ccco1,-31.5
16,CC1=C(C#N)C(Nc2ccc(Cl)cn2)(C(F)(F)F)C(=O)N1 (configuration not stated),-3.46
17,COc1ccc(C(C)=O)cc1COC(=O)CNC(=O)c1ccccc1F,-10.4
18,COCCN(Cc1nc(C(c2ccccc2)c2ccccc2)no1)C(C)C,6.45
